Measurements taken from PubChem BioAssay AID624151 (Broad Institute, 2012).
About 410 (1.5%) of roughly 28,000 compounds were called active. Only a selection was taken, and actives are over-represented in it overall. A number with no mark means an inactive call. Cut-off read from the data, not from the text of the source: active = activation above about 52%; inconclusive = no clear call, values can overlap the other calls; inactive = below that.

Assay: mutant p53 pathway re-activators, primary screen, cell-based, SW480, luciferase, single point, HTS (AID 624151)
Conditions: SW480 PUMA-promoter luciferase, p53 mutant reactivation; at 9.98 µM; active compounds read high
With CCCC#Cc1ccc2c(c1)O[C@@H](CN(C)CC1CC1)[C@@H](C)CN([C@H](C)CO)S2(=O)=O the activation was 1.22%. For Cc1ccc2nc(-c3ccc(Cl)c(NC(=O)COc4ccc(Br)cc4)c3)oc2c1, the activation was 91.4% (active). In the case of COCC#Cc1ccc2c(c1)O[C@H](CN(C)Cc1ccc3c(c1)OCO3)[C@H](C)CN([C@H](C)CO)S2(=O)=O, the activation is reported as 12.5%. For COCCNC(=O)C[C@@H]1C[C@@H]2c3cc(NC(=O)Nc4ccc(C(F)(F)F)cc4)ccc3O[C@@H]2[C@@H](CO)O1, the activation was 11.3%. Work on Cc1csc2nc(SCC(=O)Nc3ccc([N+](=O)[O-])cc3)[nH]c(=O)c12 yielded an activation of 15.6%. COc1ccc(NC(=O)C(=O)NCC(=O)Nc2cccc(C(F)(F)F)c2)cc1 showed an activation of 3.32%. Molecule COc1ccc(Cl)cc1NC(=O)CSc1nnc(-c2ccc(Cl)c(Cl)c2)n1C has an activation of 1.7%. Work on O=C(CS(=O)(=O)c1ccccc1)Nc1ccccc1O yielded an activation of 7.6%. COc1cc(NC(=S)NCCN2CCOCC2)c(OC)cc1Cl gave an activation of -5.79%. Cc1cccc(N(CC(=O)Nc2cccc([N+](=O)[O-])c2)S(C)(=O)=O)c1C showed an activation of -1.11%. Molecule CCc1ccccc1NC(=O)CSc1nnc(N)s1 has an activation of 10.1%. In the case of CCn1c(SCC(=O)Nc2ccc3c(c2)OCCO3)nnc1-c1ccncc1, the activation is reported as -4.36%. In the case of Cc1ccc(C)c(OCC(=O)Nc2ccccc2C#N)c1, the activation is reported as 121% (active). COc1ccc(NC(=O)N(C)C[C@H]2Oc3cc(-c4ccncc4)ccc3S(=O)(=O)N([C@H](C)CO)C[C@H]2C)cc1 gave an activation of -12.4%. Molecule CC(NS(=O)(=O)c1ccc(F)cc1)C(=O)Nc1ccc(I)cc1 (configuration not stated) has an activation of -13.8%. Molecule COc1cc(Cl)c(C)cc1NC(=O)CN(C)S(=O)(=O)c1ccc2ccccc2c1 has an activation of 14.5%. Molecule CCCN(Cc1cc2cccc(C)c2[nH]c1=O)S(C)(=O)=O has an activation of -2.56%. For COc1ccc(OC)c(S(=O)(=O)N(C)CC(=O)Nc2cccc(Cl)c2C)c1, the activation was -5.43%. Molecule C[C@@H]1CN([C@H](C)CO)C(=O)c2cc(C#CC3(O)CCCC3)cnc2O[C@H]1CN(C)C(=O)C1CCC1 has an activation of 15%. In the case of CCn1c(SCC(=O)O)nc2sc3c(c2c1=O)CC(C)(C)OC3, the activation is reported as 17.9%. Molecule COc1cc([C@H](Cc2ccccc2)NC(C)=O)oc(=O)c1 has an activation of 12.8%. Work on COc1ccc(OC(C)C(=O)Nc2ccc(OC)c(OC)c2)cc1 (configuration not stated) yielded an activation of 8.88%. With COc1c(O)cc2oc(-c3ccc(O)c(O)c3)cc(=O)c2c1O the activation was 89.5% (active). In the case of C[C@@H]1CN([C@@H](C)CO)C(=O)c2c(c3ccccc3n2C)-c2ccccc2CO[C@@H]1CN(C)S(=O)(=O)CC(F)(F)F, the activation is reported as 6.74%. Molecule CC(=O)Nc1ccc(NC(=O)COc2ccccc2C(=O)Nc2cccc(Cl)c2Cl)cc1 has an activation of -38.7%. Molecule CC(=O)N1C(=S)NC(=O)/C1=C/c1c(Cl)cccc1Cl has an activation of -5.19%. In the case of COc1ccccc1NC(=O)C1=C(C)Nc2nnnn2C1c1ccccc1OCc1ccccc1 (configuration not stated), the activation is reported as 11.3%. With COc1ccc(OC)c(NC(=O)CSc2n[nH]c(-c3ccncc3)n2)c1 the activation was -8.93%. For C[C@H]1CN([C@@H](C)CO)C(=O)c2cc(C3=CCCC3)cnc2O[C@H]1CN(C)Cc1ccccc1C(=O)O, the activation was 16.5%. For COc1ccc(S(=O)(=O)N(C)CC(=O)Nc2ccc3c(c2)OCCO3)cc1OC, the activation was -12.9%. O=C(CSc1nnc(-c2ccco2)n1-c1ccccc1)Nc1ccc(F)cc1 showed an activation of 7.08%. For Cc1ccnc(NCc2ccc(N(C)C)cc2)c1, the activation was 45.6%. C[C@@H]1CN([C@H](C)CO)C(=O)c2c(c3ccccc3n2C)-c2ccccc2CO[C@@H]1CN(C)C(=O)Nc1ccccc1 showed an activation of 10.9%. COC(=O)c1cc(OC)c(OC)cc1NC(=O)COc1ccc(Cl)cc1 showed an activation of -22.9%. In the case of COc1ccc(NC(=O)Nc2ccc3c(c2)[C@@H]2C[C@H](CC(=O)N[C@@H](C)c4ccccc4)O[C@@H](CO)[C@@H]2O3)cc1, the activation is reported as -6.79%. With CCCC#Cc1cnc2c(c1)C(=O)N([C@H](C)CO)C[C@H](C)[C@@H](CN(C)C(=O)c1cccnc1)O2 the activation was 2.84%. In the case of COc1ccccc1NC(=O)CSc1n[nH]c(C)n1, the activation is reported as -9.46%. C/C=C/c1ccc2c(c1)O[C@H](CN(C)C(=O)Cc1cccnc1)[C@@H](C)CN([C@H](C)CO)S2(=O)=O gave an activation of -5.22%. Work on Cc1ccc(N(CC(O)CN2C(=O)NC(C)(C)C2=O)S(=O)(=O)c2ccccc2)cc1 (configuration not stated) yielded an activation of 22.6%. COC(=O)c1cc(OC)c(OC)cc1NC(=O)c1cc(-c2ccc(C)o2)nc2ccccc12 showed an activation of 21.7%. In the case of CCCN(C)C[C@@H]1Oc2cc(-c3cccc(C#N)c3)ccc2S(=O)(=O)N([C@@H](C)CO)C[C@@H]1C, the activation is reported as 2.45%. For Cc1cc(=O)[nH]c(SCCCOc2ccccc2-c2ccccc2)n1, the activation was -15.4%. Work on O=C1c2ccccc2C(=O)N1CCCn1c2ccccc2c2nc3ccc([N+](=O)[O-])cc3cc21 yielded an activation of 9.36%. CC(C)CC#Cc1cnc2c(c1)C(=O)N([C@@H](C)CO)C[C@H](C)[C@@H](CN(C)Cc1ccccc1C(=O)O)O2 showed an activation of -10.9%. With Cn1c(SCC(=O)Nc2c(Cl)cccc2Cl)nnc1-c1ccc(NC(=O)c2ccc(F)cc2)cc1 the activation was -1.4%. With CC(C(=O)Nc1nccs1)C1SC(=O)NC1=O (configuration not stated) the activation was 1.73%. Molecule COc1ccccc1-c1cnc2c(c1)C(=O)N([C@H](C)CO)C[C@H](C)[C@@H](CN(C)CC1CCOCC1)O2 has an activation of 5.27%. CCc1ccccc1NC(=O)Cn1cnc2scc(-c3ccc(OC)cc3)c2c1=O showed an activation of -10.3%. In the case of Cc1cc(=O)oc2cc(OC(C)C(=O)Nc3ccc(N4CCOCC4)cc3)ccc12 (configuration not stated), the activation is reported as 7.05%. Work on COCC#Cc1cnc2c(c1)C(=O)N([C@H](C)CO)C[C@H](C)[C@H](CN(C)C(=O)CCN1CCCCC1)O2 yielded an activation of 6.72%. O=C(COc1ccc2c(=O)c(-c3ccccc3)coc2c1)Nc1ccc(F)cc1 gave an activation of 5.8%. COC(=O)c1c(NC(=S)Nc2ccc(OC)cc2[N+](=O)[O-])sc2c1CCC(C)C2 (configuration not stated) gave an activation of 4.27%.
